Screens: PubChem, Broad Institute
Most compounds without a hit are left out; they make up all but 3.2% or so of the library.
DENV2 CPE = inhibitors of DENV2 cytopathic effect, primary screen, cell-based, plate reader, single concentration; CPE inhibition, % at 9.99 µM; 350,000 compounds, 1.7% hits; DENV2-infected cells, cytopathic effect rescue; in the data active = CPE inhibition above about 20%, passing the limit was not always enough; inconclusive = no clear call, values can overlap the other calls; tested in BHK-21 cells
Ecoli rRNA inh = reduced GFP signal of wild-type E. coli, primary screen, bacterial rRNA inhibitor project, GFP/RFP fluorescence, OD600, single point | E. coli WT GFP vs humanized-ribosome RFP mutants, 24 h; hits give low values; DMSO median 0, no signal -100 | GFP signal change (wild-type ribosome), % (test concentration not listed) | 350,000 compounds, 1.6% hits;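 active = significant combined selectivity score with lowered wild-type GFP, culture density cut under 30%, mutant RFP and density less affected; inactive = any of these conditions unmet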
CaV13 ICDI inh = Primary screen for inhibitors of IQ motif and Ca2+-dependent inactivation inhibitor domain binding in CACNA1D, Förster resonance energy transfer in living cells, …; inhibition, % at 12.3 µM; HEK cells, CFP/YFP FRET ICDI-IQ, plate reader, 10 min; percent FRET-ratio fall versus neutral wells; AID 743397; 340,000 compounds, 0.098% hits;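 active = mean replicate inhibition of at least 30% and at least 1% of replicates passing that level; inconclusive = only one of the two criteria is met; inactive = neither criterion is met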
INS-1E GSIS act = GLuc luminescence reporter in INS-1E cells, primary screen for activators of glucose-dependent secretion of insulin; AID 743287, 2014; activation, % at 16.6 µM; INS-1E GLuc reporter insulin secretion, 2-3 h; 370,000 compounds, 0.61% hits;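 active = lowest replicate activation of at least 40%, so every replicate reaches that level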
ERAP1 HTS inh = human ERAP1 aminopeptidase inhibitors, primary screen, biochemical, single point, plate reader | Endoplasmic reticulum aminopeptidase 1 (Homo sapiens), Q9NZ08 | recombinant ERAP1, Leu-AMC fluorescence, 60 min | inhibition, % at 10.7 µM | 340,000 compounds, 0.15% hits | AID 652197, 2013;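 active = mean replicate inhibition of at least 30%, or all replicates individually reaching that 30% level; inactive = mean below 30% and not every replicate reaching it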
Target sequence (Q9NZ08 whole entry, looked up): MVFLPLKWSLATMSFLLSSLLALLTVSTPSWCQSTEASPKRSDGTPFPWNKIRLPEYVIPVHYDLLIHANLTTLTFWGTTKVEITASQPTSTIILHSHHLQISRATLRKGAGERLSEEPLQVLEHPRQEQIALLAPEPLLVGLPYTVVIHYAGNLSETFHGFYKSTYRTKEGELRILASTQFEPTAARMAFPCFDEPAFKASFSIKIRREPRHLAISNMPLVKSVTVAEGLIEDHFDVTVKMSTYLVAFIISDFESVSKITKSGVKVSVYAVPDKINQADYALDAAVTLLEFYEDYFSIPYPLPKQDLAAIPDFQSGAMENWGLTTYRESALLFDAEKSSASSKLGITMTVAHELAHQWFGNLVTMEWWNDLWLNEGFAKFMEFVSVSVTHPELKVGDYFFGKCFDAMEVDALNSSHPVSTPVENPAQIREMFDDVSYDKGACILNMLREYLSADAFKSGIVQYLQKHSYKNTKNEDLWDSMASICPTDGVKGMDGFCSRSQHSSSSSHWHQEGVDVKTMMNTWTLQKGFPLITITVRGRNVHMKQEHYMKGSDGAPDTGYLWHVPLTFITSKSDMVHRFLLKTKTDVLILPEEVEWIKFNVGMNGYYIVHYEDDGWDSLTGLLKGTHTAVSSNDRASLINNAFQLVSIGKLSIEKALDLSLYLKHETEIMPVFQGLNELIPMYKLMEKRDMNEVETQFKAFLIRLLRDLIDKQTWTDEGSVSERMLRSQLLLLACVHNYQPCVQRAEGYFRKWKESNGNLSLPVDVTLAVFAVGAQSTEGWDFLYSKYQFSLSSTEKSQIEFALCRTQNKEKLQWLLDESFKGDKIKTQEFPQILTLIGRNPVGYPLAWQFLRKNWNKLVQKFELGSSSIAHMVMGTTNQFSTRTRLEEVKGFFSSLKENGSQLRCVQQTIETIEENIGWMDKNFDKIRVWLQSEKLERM
PGC1a acetyl inh = inhibitors of PGC1a acetylation signal, primary screen, cell-based, U2OS, AlphaScreen, inhibitor mode; AlphaScreen anti-acetyl-lysine; with virally co-expressed GCN5 acetyltransferase; inhibition, % at 15.6 µM; 350,000 compounds, 0.17% hits; AID 651687, 2012;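 active = every replicate shows inhibition of at least 40%; inconclusive = mean inhibition at least 40% but some replicate below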
A number is an active result; 0 = inactive; ? = inconclusive; - = no result given.

SMILES | DENV2 CPE | Ecoli rRNA inh | CaV13 ICDI inh | INS-1E GSIS act | ERAP1 HTS inh | PGC1a acetyl inh
COC(=O)c1c(-c2ccc(OC)cc2)sc2cc(OC)c(OC)cc12 | 0 | -24 | 0 | 0 | 0 | -
CO[C@H]1CN(C)C(=O)c2cc(NC(=O)Nc3cccc(F)c3)ccc2OC[C@H](C)N(C)C[C@H]1C | 29.0 | 0 | - | 0 | 0 | 0
O=C(NCC[C@H]1CC[C@@H](NC(=O)C2CCC2)[C@@H](CO)O1)c1ccc(F)cc1 | 0 | 0 | - | 0 | 0 | 0
CC1Oc2ccccc2N(Cc2cccc(F)c2)C1=O (stereo unspecified) | 0 | 0 | 0 | 43 | 0 | 0
NC(=O)c1ccc(NC(=O)C2COc3ccccc3O2)cc1 (stereo unspecified) | 0 | 0 | 0 | 0 | 0 | 0
CN(CCOc1ccccc1)C(=O)c1ccc(OC2CCN(C(=O)C3CC3)CC2)cc1 | 0 | -19 | 0 | 0 | 0 | 0
CCCCCC(=O)NC1CCCCN(C)C1=O (stereo unspecified) | 76 | 0 | 0 | 0 | 0 | -
C=CCOC(=O)[C@@H]1[C@H]2C(=O)O[C@H](c3ccccc3)[C@H](c3ccccc3)N2[C@H](c2ccc(OCCOC(=O)[C@@H]3C[C@@H]4C(=O)N[C@@H](Cc5ccccc5)C(=O)N4[C@@H]3c3ccc(O)cc3)cc2)[C@@]12C(=O)Nc1ccccc12 | 0 | - | - | - | 0 | -
CC1(c2nnnn2Cc2ccccc2)CCC(=O)N1CCCN1CCOCC1 (stereo unspecified) | 0 | 0 | 0 | 0 | - | -
O=C(CC1c2ccccc2Oc2ccccc21)Nc1ccccc1F | - | - | 0 | 0 | - | 0
COc1ccc(-c2csc(-c3ccc(O)cc3)n2)cc1 | 0 | -28 | 0 | 0 | 0 | -
CC(C)NC(=O)Nc1ccc2c(c1)C(=O)N([C@@H](C)CO)C[C@@H](C)[C@@H](CN(C)C(=O)Cc1ccccc1)OCCCC[C@@H](C)O2 | 0 | 0 | - | 0 | 0 | 0
O=[N+]([O-])c1ccccc1S(=O)c1ccccc1[N+](=O)[O-] | 32.4 | 0 | 0 | 0 | 0 | -
C[C@@H]1CN([C@H](C)CO)C(=O)Cc2cc(NC(=O)CCCCCC(=O)Nc3ccccc3N)ccc2O[C@@H]1CN(C)Cc1ccncc1 | 0 | 0 | - | 0 | 0 | 0
COc1ccc2c3c([nH]c2c1)[C@H](CO)N(C(=O)Nc1ccc(F)cc1)CC31CCN(S(=O)(=O)c2ccccc2)CC1 | ? | 0 | - | 0 | - | 0
OCCCc1cn(CC2CCCCC2)nn1 | 47.8 | 0 | 0 | 0 | 0 | 0
C[C@@H](NC(=O)C[C@H]1CC[C@@H]2[C@H](COC[C@H](O)CN2C(=O)Nc2ccccc2)O1)c1ccccc1 | 21 | 0 | - | 0 | 0 | 0
COCc1ccc(C(=O)NC2CCSc3ccccc32)cc1 (stereo unspecified) | 0 | 0 | 0 | 76 | 0 | 0
COCc1cc(/C=N\NC(=O)COc2ccccc2)ccc1OC | ? | -27 | 0 | 0 | 0 | -
COc1cc(C(=O)O)ccc1O | 0 | 0 | 0 | 0 | 0 | 0
CS(=O)(=O)N1CCC(C(=O)Nc2ccc(F)c(Cl)c2)CC1 | 0 | 0 | 0 | 0 | 0 | 0
Cc1nn(C)cc1NC(=O)C[C@H]1CC[C@H]2[C@H](COc3ccc(NC(=O)C4CCC4)cc3C(=O)N2C)O1 | - | 0 | - | 0 | - | 0
Cc1nn(-c2ccccc2Cl)c(Cl)c1/C=C(\C#N)C(N)=O | 0 | 0 | 0 | 63.7 | 0 | -
Cc1cccc(CCNS(=O)(=O)c2ccc3c(c2)NC(=O)CS3)c1 | 0 | -35 | 0 | 0 | 0 | 0
O=C(c1ccccn1)N1CC(=O)N2[C@H](CO)[C@@H](c3ccc(C#CCc4ccccc4)cc3)[C@@H]2C1 | 0 | 0 | - | 0 | 0 | 0
SMILES | DENV2 CPE | Ecoli rRNA inh | CaV13 ICDI inh | INS-1E GSIS act | ERAP1 HTS inh | PGC1a acetyl inh
CCc1nc2c(OCc3ccccc3C(=O)OC)cccn2c1N(C)C(=O)c1ccncc1 | 0 | 0 | 0 | 117 | 0 | 0
Cc1ccc(S(=O)(=O)N(C)C[C@H]2Oc3ccc(N(C)C)cc3CC(=O)N([C@H](C)CO)C[C@H]2C)cc1 | 0 | 0 | - | 0 | 0 | 0
COc1ccc(NC(=O)N(C)C[C@H]2Oc3ccc(NC(=O)Nc4ccc(F)cc4)cc3CC(=O)N([C@H](C)CO)C[C@@H]2C)cc1 | 0 | 0 | - | 0 | 0 | 0
OC(c1ccccc1)(c1nc(-c2cc3ccccc3o2)cs1)C(F)(F)F (stereo unspecified) | 0 | -38 | 0 | 0 | 0 | 0
COc1ccc(S(=O)(=O)N(C)C[C@@H]2Oc3c(NC(=O)Nc4ccc(F)cc4)cccc3C(=O)N([C@@H](C)CO)C[C@@H]2C)cc1 | 0 | 0 | - | 0 | 0 | 0
C[C@@H]1CCCCO[C@@H](CN(C)S(=O)(=O)c2cn(C)cn2)[C@@H](C)CN([C@H](C)CO)C(=O)c2cc(NC(=O)CCCN(C)C)ccc2O1 | 0 | 0 | - | 0 | 0 | 0
C=CCn1c(-c2csc(-c3ccc(OC)c(OC)c3)n2)n[nH]c1=S | 0 | 0 | 0 | 82.7 | 0 | 0
COc1ccc(OC)c(/C=C/C(=O)Oc2ccc(C(C)=O)cc2)c1 | 0 | -24.0 | 0 | 0 | 0 | -
C[C@@H]1CCCCO[C@H](CN(C)Cc2ccc(C(=O)O)cc2)[C@H](C)CN([C@@H](C)CO)C(=O)c2cc(NC(=O)c3ccncc3)ccc2O1 | 32 | 0 | - | 0 | 0 | 0
CCN(CC)CCNCc1ccc(Br)cc1OCC(=O)NCc1ccccc1 | 0 | 0 | 0 | 62 | - | 0
O=C(N[C@H]1C=C[C@H](CC(=O)N2CCc3ccccc3C2)O[C@@H]1CO)C1CC1 | 0 | 0 | - | 0 | - | 0
C[C@H]1CCCCO[C@H](CN(C)C(=O)C2CCCCC2)[C@@H](C)CN([C@@H](C)CO)C(=O)c2cc(NC(=O)CCCN(C)C)ccc2O1 | 0 | 0 | - | 0 | - | 0
Cc1noc(C)c1C(=O)N(C)C[C@H]1OCc2ccccc2-c2ccccc2C(=O)N([C@@H](C)CO)C[C@H]1C | - | 0 | - | 0 | - | -
COc1ccc(-c2csc(CCn3nc(C)cc3C)n2)cc1 | 0 | -21 | 0 | 0 | 0 | -
O=S(=O)(N[C@H]1CC[C@H](CCn2cc(-c3ccc(F)cc3)nn2)O[C@H]1CO)c1ccccc1F | 0 | 0 | - | 0 | 0 | 0
O=C(C[C@H]1CC[C@H]2NC[C@H](O)COC[C@@H]2O1)NCCc1ccccc1 | 35.7 | 0 | - | 0 | 0 | 0
O=c1oc2ccccc2c(Cl)c1CN1CCCCC1 | 0 | 0 | 0 | 0 | 0 | -
C[C@H]1CN([C@@H](C)CO)S(=O)(=O)c2ccc(-c3cccnc3)cc2O[C@@H]1CN(C)Cc1cccnc1 | - | 0 | - | 0 | - | 0
O=c1c2ccccc2nnn1Cc1ccccc1 | 0 | 0 | 0 | 45.4 | 0 | 0
COc1ccc(-c2cnc3c(-c4ccc(F)cc4)cnn3c2N)cc1 | 0 | 0 | 0 | 0 | 0 | 0
CCO[C@@H]1OC(C(=O)N2CCCCCCC2)=C[C@H](C)[C@H]1CCCO | 0 | - | - | - | 0 | 0
N#Cc1ccc(-c2ccc([C@H]3[C@H]4CN(C(=O)Nc5ccc(F)cc5)CCCCN4[C@H]3CO)cc2)cc1 | 24 | 0 | - | 0 | 0 | 0
O=C(Nc1ccc(-c2csc(Nc3cccc(C(F)(F)F)c3)n2)cc1)c1cc([N+](=O)[O-])cc(C(F)(F)F)c1 | 135 | 0 | 0 | - | 0 | 0
